Reference: PubChem BioAssay AID1445 (SRMLSC, 2008)
Hit rate of the full screen: of about 220,000 compounds, about 910 (0.41%) were called active. The sample holds actives, similar compounds and a random draw of the others, so the mix is not that of the screen. Results with a measured potency or affinity are listed apart. A number with no mark means an inactive call.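 Rule for the calls: active = primary inhibition above the hit cutoff, then over 50% inhibition at one or more dose response concentrations (cut at about 23% in these data, passing the limit was not always enough); inconclusive = conflicting primary data, or primary hits not chosen for dose response; inactive = low primary inhibition, or under 50% at every dose.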

biological target: Aminopeptidase N (Plasmodium falciparum (isolate 3D7)) (UniProt O96935); experiment: P. falciparum M1AAP inhibitors, biochemical, fluorogenic H-Leu-NHMec substrate, 1536-well (AID 1445); conditions: recombinant M1AAP, H-Leu-NHMec fluorogenic kinetic assay; at 30 µM, hits give high values unless noted;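 note: plate controls were DMSO full reaction for no effect and no enzyme background for full effect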
Sequence (O96935 whole entry, looked up): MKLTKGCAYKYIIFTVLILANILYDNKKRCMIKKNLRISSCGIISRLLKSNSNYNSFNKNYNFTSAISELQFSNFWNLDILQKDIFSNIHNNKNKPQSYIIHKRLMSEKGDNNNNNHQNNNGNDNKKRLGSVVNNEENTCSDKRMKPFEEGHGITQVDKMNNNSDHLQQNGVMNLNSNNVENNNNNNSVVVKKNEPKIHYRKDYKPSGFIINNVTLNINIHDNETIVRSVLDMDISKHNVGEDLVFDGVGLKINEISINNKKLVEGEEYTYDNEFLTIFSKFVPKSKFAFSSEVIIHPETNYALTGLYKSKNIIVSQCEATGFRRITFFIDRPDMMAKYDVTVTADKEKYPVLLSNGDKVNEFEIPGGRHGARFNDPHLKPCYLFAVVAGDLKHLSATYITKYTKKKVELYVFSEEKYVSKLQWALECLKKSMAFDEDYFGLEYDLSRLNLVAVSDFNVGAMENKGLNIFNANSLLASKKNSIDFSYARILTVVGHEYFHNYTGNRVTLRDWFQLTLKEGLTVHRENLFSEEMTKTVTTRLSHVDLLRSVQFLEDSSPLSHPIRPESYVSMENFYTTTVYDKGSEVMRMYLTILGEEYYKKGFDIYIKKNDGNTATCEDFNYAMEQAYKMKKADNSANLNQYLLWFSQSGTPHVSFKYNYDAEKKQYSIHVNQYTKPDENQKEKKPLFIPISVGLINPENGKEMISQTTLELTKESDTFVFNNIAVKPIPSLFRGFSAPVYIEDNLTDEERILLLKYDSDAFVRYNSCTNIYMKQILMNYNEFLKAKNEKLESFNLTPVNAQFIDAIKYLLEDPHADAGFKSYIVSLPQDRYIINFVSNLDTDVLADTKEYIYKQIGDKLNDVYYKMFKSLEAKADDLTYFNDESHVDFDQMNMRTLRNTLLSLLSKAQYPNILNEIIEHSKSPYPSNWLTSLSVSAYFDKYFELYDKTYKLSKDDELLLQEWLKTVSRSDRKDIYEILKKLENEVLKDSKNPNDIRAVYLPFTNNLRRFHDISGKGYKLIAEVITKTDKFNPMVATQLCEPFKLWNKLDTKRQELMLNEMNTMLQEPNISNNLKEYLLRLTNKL

In order of falling inhibition:
1. O=C(CN1CCC(NC(=O)c2ccc(F)cc2)CC1)NCc1ccccc1F  31.9%
2. COc1ccc(C2CC(c3ccccc3)=NN2c2ccc(S(N)(=O)=O)cc2)cc1 (configuration not stated)  22.3%
3. COc1cccc(OC)c1NC(=O)CN1CCC(NC(=O)c2cccc(F)c2)CC1  20.7%
4. COc1ccc(C2CC(c3ccccc3)=NN2c2ccc(S(N)(=O)=O)cc2)cc1OC (configuration not stated)  19.9%
5. NS(=O)(=O)c1ccc(N2N=C(c3ccccc3)CC2c2ccccc2)cc1 (configuration not stated)  19.1%
6. COc1cc(/C=C2\SC(=S)N(C(C(=O)O)c3ccccc3)C2=O)cc(OC)c1OC (configuration not stated)  18.4%
7. O=C(O)C(Cc1ccccc1)N1C(=O)/C(=C/c2ccccc2)SC1=S (configuration not stated)  18.4%
8. CCOc1ccccc1N1CSC2=C(C#N)C(c3c(OC)ccc4ccccc34)CC(=O)N2C1 (configuration not stated)  18.2%
9. O=C(CN1CCC(NC(=O)c2ccc(Br)cc2)CC1)NCc1cccs1  17.5%
10. O=C(c1ccco1)n1nc(-c2cccnc2)nc1NCc1ccco1  16.8%
11. Cc1cc(-c2n[nH]c(=S)n2/N=C/C=C/c2ccccc2)n[nH]1  16.6%
12. COc1ccc2ccccc2c1C1CC(=O)N2CN(C)CSC2=C1C#N (configuration not stated)  16%
13. O=C(O)c1cccc2c1C(=O)c1ccccc1C2=O  15.9%
14. Cc1ccc(C(=O)NC2CCN(CC(=O)NCc3cccs3)CC2)cc1  15.8%
15. O=c1[nH]c(N2CCOCC2)nc2c1CCCC2  15.6%
16. CCOc1ccc(/C=C2\SC(=S)N(C(C(=O)O)c3ccccc3)C2=O)cc1OC (configuration not stated)  14.7%
17. Cc1ccc(/C=C2\SC(=S)N(C(Cc3ccccc3)C(=O)O)C2=O)cc1 (configuration not stated)  14.4%
18. CCOc1cccc(Nc2cc3n(c(=O)n2)CCc2cc(OC)c(OC)cc2-3)c1  12.6%
19. O=C(CN1CCC(NC(=O)c2ccccc2Cl)CC1)NCc1ccco1  12.1%
20. CCOc1ccc(/C=C2/SC(=S)N(C(C(=O)O)c3ccccc3)C2=O)cc1OCC (configuration not stated)  12.1%
21. O=C(CN1CCC(C(=O)c2cccc(F)c2)CC1)NCc1cccs1  11.7%
22. COc1cc2c(cc1OC)-c1cc(Nc3ccccc3)nc(=O)n1CC2  11.4%
23. COc1cc(/C=C2/SC(=S)N(c3c(C)n(C)n(-c4ccccc4)c3=O)C2=O)ccc1O  11.3%
24. Cc1ccccc1C(=O)NC1CCN(CC(=O)Nc2ccc3c(c2)OCO3)CC1  10.9%
25. O=c1[nH]c(/C(=N\O)c2ccccc2)no1  10.2%
26. Cc1ccc(OCCCNCCO)c(Br)c1  9.5%
27. Cc1ncc(CO)c(/C=N/NC(=S)Nc2ccc(C(C)C)cc2)c1O  9.46%
28. CCOc1ccc(OCC)c(NC(=O)CN2CCC(NC(=O)c3cccc(F)c3)CC2)c1  8.37%
29. O=C(Cc1cccs1)Nc1nnc(-c2ccccc2)s1  8.23%
30. COc1ccccc1CNC(=O)CN1CCC(NC(=O)c2ccccc2F)CC1  8.21%
31. CCn1nnnc1SCC(=O)Nc1ccc(OCc2ccccc2)cc1  7.63%
32. CSc1cccc(NCc2ccc([N+](=O)[O-])cc2)c1  7.42%
33. Cc1cc(C(=O)CSc2nnc(C3COc4ccccc4O3)n2C)c(C)n1-c1ccc(F)cc1 (configuration not stated)  7.16%
34. Cn1cccc1Cc1nnc(SCC(=O)NC2CCCCC2)n1-c1ccc(F)cc1  6.82%
35. CCCc1n(CC(O)COCc2ccccc2)c2ccccc2[n+]1C (configuration not stated)  6.5%
36. O=[N+]([O-])c1ccc(N/N=C\c2cccnc2)nc1  6.43%
37. COc1cccc(N2C(=O)CC(N3CCN(CCN=CC4=C(O)CC(C)(C)CC4=O)CC3)C2=O)c1 (configuration not stated)  5.88%
38. COc1cc(OC)c2c(-c3ccccc3)cc(=O)oc2c1C(CC(=O)N1CCN(c2ccccc2)CC1)c1ccc2c(c1)OCO2 (configuration not stated)  5.15%
39. O=C(O)C(Cc1ccccc1)N1C(=O)/C(=C/c2cccnc2)SC1=S (configuration not stated)  5.04%
40. NS(=O)(=O)c1ccc(N2N=C(c3ccc(Br)cc3)CC2c2ccc(F)cc2)cc1 (configuration not stated)  5.03%
41. CC(c1cccs1)N(Cc1ccco1)C(=S)Nc1ccc(F)c(Cl)c1 (configuration not stated)  4.95%
42. Nc1c(C(=O)O)ccc2c1C(=O)c1ccccc1C2=O  4.92%
43. COc1ccc(/C=C2\SC(=S)N(C(Cc3ccccc3)C(=O)O)C2=O)cc1 (configuration not stated)  4.89%
44. CS(=O)(=O)N(CC(=O)Nc1ccccc1C(=O)N1CCCC1)c1ccc2c(c1)OCO2  4.85%
45. COc1cccc(-n2c(CN3CCN(Cc4ccccc4)CC3)nc3ccc([N+](=O)[O-])cc3c2=O)c1  4.64%
46. Cc1nnc(SCc2ccc(Cl)cc2Cl)[nH]c1=O  4.54%
47. O=C(NCc1ccccc1)c1onc(CSc2ccccn2)c1C(=O)NCc1ccccc1  4.51%
48. CC[C@@H]1CC=C[C@H]2[C@H]1C(=O)N(Cc1ccccc1)[C@H]2c1ccc(OC)c(Cl)c1  4.5%
49. O=c1[nH]c2ccc(Br)cc2c(-c2ccccc2)c1N1CCOCC1  3.65%
50. S=c1[nH]nc(-c2ccc(Br)cc2)n1Cc1ccco1  3.64%
51. Cc1ccccc1C(=O)NC1CCN(CC(=O)NCc2ccc(F)cc2)CC1  3.39%
52. Cc1ccc(C(=O)Nc2ncc(Cc3ccc(F)cc3)s2)o1  3.37%
53. CC(C)N(C)C1CCN(C(=O)Nc2ccc(Cl)cc2)CC1  3.02%
54. CN(C)CC(C)(C)CNC(=S)Nc1ccc(S(=O)(=O)N2CCOCC2)cc1  2.96%
55. O=C(C1CC1)N1CCN(S(=O)(=O)c2ccc3c(c2)OCCO3)CC1  2.72%
56. COCc1nnc(NS(=O)(=O)c2ccc([N+](=O)[O-])cc2)s1  2.64%
57. COC(=O)c1c(NC(=O)CSc2ccccc2N)sc(C)c1C  2.47%
58. CC1(C)Cc2nc3sc(C(=O)NCCO)c(N)c3cc2CO1  1.79%
59. CCOc1ccc(/C=C2\SC(=S)N(CCC(=O)O)C2=O)cc1  1.74%
60. CCC(C)(C)NC(=O)C(c1ccc(C)o1)N(C(=O)c1csnn1)c1cccc(F)c1 (configuration not stated)  1.56%
61. C=CCn1c(=O)c2ccccc2n2c(SCC(=O)Nc3sc(C)c(CC)c3C(=O)OCC)nnc12  1.54%
62. CCOC(=O)c1c(NC(=O)CSc2ncnc3ccccc23)sc(C)c1C  1.43%
63. CC(C(=O)c1c[nH]c(C(=O)N=CN(C)C)c1)c1ncc(C(F)(F)F)cc1Cl (configuration not stated)  0.78%
64. CCC(=O)NC(=S)Nc1c(C)cc(Br)cc1C  0.48%
65. COc1ccc(C(=O)Nc2nc3nccc(-c4ccccc4)n3n2)cc1  0.22%
66. COc1cccc(C(=O)NCc2ccccc2OC)c1  0.04%
67. CCCCCCC(=O)N/N=C(\C)Cc1ccccc1  -0.14%
68. Cn1cnnc1SCC(=O)Nc1ccc2nc(SCc3ccccc3F)sc2c1  -0.14%
69. COc1ccc(CNC(=S)NC(C)CCc2ccccc2)cc1 (configuration not stated)  -0.16%
70. Cc1ccccc1C(=O)NC1CCN(CC(=O)Nc2ccc3c(c2)OCCO3)CC1  -1.09%
71. CC(C)Oc1ccc(C(CC(=O)O)NC(=O)C2CCCCC2)cc1 (configuration not stated)  -1.13%
72. O=S(=O)(NCC(c1cccnc1)N1CCN(c2ccc(F)cc2)CC1)c1cccs1 (configuration not stated)  -1.2%
73. CS(=O)(=O)N(CC(=O)Nc1ccccc1C(=O)N1CCOCC1)c1ccccc1  -1.24%
74. CCCOc1cccc(NC(=O)OC2CCN(C)CC2)c1  -1.59%
75. CCOc1ccccc1NC(=O)c1ccc(S(=O)(=O)N(C)C)cc1  -1.64%
76. Cc1c(Cl)cnc(NC(=O)CSc2nncs2)c1Cl  -1.74%
77. O=C(O)CC(NC(=O)C(c1ccccc1)c1ccccc1)c1ccc(F)cc1 (configuration not stated)  -1.82%
78. Cc1cccc(C)c1NC(=O)c1sc(Cl)nc1C  -2.07%
79. C=CCOc1ccc(/C=C2\SC(=S)N(N3CCOCC3)C2=O)cc1  -2.77%
80. O=C(COc1cccc2cccnc12)N/N=C/c1ccccc1O  -2.77%
81. CC(C)(C)N/C=C(\C#N)S(=O)(=O)c1ccc(Br)cc1  -2.81%
82. Cc1ccc(SCCC(=O)Nc2ccccc2C(=O)N2CCOCC2)cc1  -3.27%
83. CC1CCN(CCc2nc3cc(NS(=O)(=O)c4ccc(F)cc4)ccc3n2C)CC1  -3.38%
84. CC(C)N(CCc1ccncc1)C(=O)Nc1ccc(Cl)c(Cl)c1  -5.52%
85. Cc1nc2cc(NC(=O)c3ccc(N4C(=O)CCC4=O)cc3)ccc2s1  -5.53%
86. COc1ccc(-c2nn(-c3ccccc3)cc2CNCCN2CCOC2=O)c(F)c1  -5.99%
87. Cc1ccc2[nH]c(=O)c(CN3CCCCC3)c(-c3ccccc3)c2c1  -7.69%
88. O=C(N/N=C/c1ccccn1)c1cc(-c2ccccc2)nc2ccccc12  -10.8%

With `O=C(CN1CCC(NC(=O)c2ccccc2F)CC1)NCc1ccc(F)cc1` the inhibition was 27.4% (active).
For `COc1cc2c(cc1OC)-c1cc(Nc3ccc4c(c3)OCCO4)nc(=O)n1CC2`, the inhibition was 24.9% (active).
For `CS(=O)(=O)N(CC(=O)Nc1ccccc1C(=O)N1CCOCC1)c1ccc2c(c1)OCO2`, the inhibition was 24.9% (active).
With `COc1ccc2ccccc2c1C1CC(=O)N2CN(C3CCCCC3)CSC2=C1C#N` (configuration not stated) the inhibition was 28% (active).
